Hits are enriched below; roughly 2% of the tested compounds scored in any of these assays.
TRb-SRC2 inh – inhibitors of human thyroid hormone receptor beta-SRC2 interaction | P10828 | TRbeta-SRC2 peptide binding, fluorescence polarization; receptor liganded with 1 µM T3 | Potency, µM (titrated, usually from 106 µM), inactives show at the top dose activity change, negative = inhibition, most hits filed as inhibitors | 0.065% of 280,000 active | AID 1469;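 further: potency means the concentration at half of the fitted maximal effect; plate controls were bound peptide for no effect and peptide without receptor for full effect; nearly all actives have a fitted effect of over 50% in size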
Target sequence (P10828 whole entry, looked up): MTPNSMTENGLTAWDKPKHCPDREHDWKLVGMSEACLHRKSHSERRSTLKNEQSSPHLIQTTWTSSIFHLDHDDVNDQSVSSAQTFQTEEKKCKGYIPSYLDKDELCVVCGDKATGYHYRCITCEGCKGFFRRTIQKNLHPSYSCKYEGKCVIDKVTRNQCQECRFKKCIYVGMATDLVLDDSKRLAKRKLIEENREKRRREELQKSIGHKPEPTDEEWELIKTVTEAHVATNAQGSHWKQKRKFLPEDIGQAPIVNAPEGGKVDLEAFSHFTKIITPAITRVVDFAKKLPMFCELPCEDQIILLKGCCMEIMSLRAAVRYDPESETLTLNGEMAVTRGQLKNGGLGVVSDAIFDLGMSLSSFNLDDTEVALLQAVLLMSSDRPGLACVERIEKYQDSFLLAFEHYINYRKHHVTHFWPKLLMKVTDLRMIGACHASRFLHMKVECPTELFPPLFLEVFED
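Binding of a 20-amino-acid Texas Red SRC2 peptide (20 nM) to TRb ligand-binding domain (0.6 uM) with agonist T3 at 1 uM was followed by fluorescence polarization after a 5 hr room-temperature incubation.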
TexasRed fluor – counter-screen for TRb-SRC2 inhibitors: fluorescence interference; TRb/SRC2 Texas Red total fluorescence interference; Potency, µM (titrated, usually from 106 µM), inactives show top-dose fluorescence change, negative = quenching; 0.29% of 280,000 active; active means well fitted curve in either direction with a large enough effect; inconclusive means small, poorly fitted or top-dose-only effect; further: potency means the concentration at half of the fitted maximal effect; on the % scale 0 is the no-effect control and ±100 the full control effect
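Flags fluorescent or light-absorbing compounds by total fluorescence, S + 2P, at 555 nm excitation and 632 nm emission. Mixture: 20 nM Texas Red SRC2 peptide, 0.6 uM human TRb LBD, 1 uM T3, 5% DMSO; compound exposure 5 h at ambient temperature.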
JMJD2E inh – blocks human JMJD2E demethylase activity; B2RXH2; AID 2147; JMJD2E catalytic domain, FDH-coupled NADH fluorescence (FDH is formaldehyde dehydrogenase); 1.6% of 230,000 active; Potency, µM (titrated, usually from 57.1 µM), inactives show top-dose activity change, negative = inhibition, actives largely listed as inhibitors; active means well fitted inhibition curve with a large enough effect, not every such curve was filed as active; inconclusive means small, poorly fitted or top-dose-only effect, or another doubt; inactive means no such curve, though single readings can be large or run the other way;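 further: potency means the concentration at half of the fitted maximal effect; 0% = wells with enzyme and -100% = buffer wells without enzyme; nearly all actives have a fitted effect of over 50% in size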
Target sequence (B2RXH2 1-337 limits assumed): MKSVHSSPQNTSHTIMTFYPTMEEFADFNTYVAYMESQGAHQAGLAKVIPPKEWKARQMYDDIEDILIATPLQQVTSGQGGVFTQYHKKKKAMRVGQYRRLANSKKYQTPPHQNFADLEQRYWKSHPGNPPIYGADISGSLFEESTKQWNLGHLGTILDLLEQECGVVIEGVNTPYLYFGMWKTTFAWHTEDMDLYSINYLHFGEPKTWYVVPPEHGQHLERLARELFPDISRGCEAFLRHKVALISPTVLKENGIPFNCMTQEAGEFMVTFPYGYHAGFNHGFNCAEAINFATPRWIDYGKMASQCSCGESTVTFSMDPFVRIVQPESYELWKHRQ
HTT ATP protect – Huntington cell model cytoprotection by ATP luminescence; PC12 HTT-Q103 induced, cytoprotection, ATP luminescence, 40 h; Potency, µM (top dose mostly 56.4 µM), inactives show cytoprotection (ATP increase), hits mostly activators; 0.14% of 230,000 active; further: potency means the concentration at half of the fitted maximal effect; % of control where 0% means no effect; nearly all actives have a fitted effect of over 45% in size
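Cells were plated at 1500 per well in phenol red-free DMEM with 5% equine and 5% calf serum. Tebufenozide (100 nM final) and compounds were added, then ATPlite reagent, and luminescence was read.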
Coupling enz – coupling enzyme interference in Giardia aldolase counter-screen. activity change, negative = inhibition, % at 58.2 µM, hits read low. 0.67% of 290,000 active. coupling enzyme system counterscreen, AmpLite Red fluorescence. AID 2472; in the data active means activity change below about -30%; further: on the % scale 0 is the no-effect control and ±100 the full control effect
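Final compound at 57.5 uM, incubated 10 min at RT with coupling enzyme reagent (glyceraldehyde-3-phosphate), then 20 min with substrate and AmpLite Red detection. Fluorescence read at 525/598 nm; tests interference with the coupling assay, not aldolase inhibition.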
HttQ103 aggreg – inhibitors of mutant huntingtin aggregate formation in PC12 cells; PC12 HttQ103-GFP aggregates, Acumen cytometry, 40 h; 1.1% of 220,000 active; Potency, µM (titrated, usually from 46.1 µM), without a hit: at the highest dose activity change, negative = inhibition, most hits filed as inhibitors; further: potency means the concentration at half of the fitted maximal effect; on the % scale 0 is the no-effect control and ±100 the full control effect; nearly all actives have a fitted effect of over 60% in size
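Compounds (qHTS titration) were added to PC12 cells expressing an ecdysone-driven HTT exon 1 Q103–GFP fusion after induction with 100 nM tebufenozide. Aggregate formation was measured as GFP objects in cell lysates.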
* = called active by the depositor; ? = inconclusive; · = no result given; [ ] = another dose, or the depositor's remark. Unless noted, the call rests on the fitted dose curve; in most records, active means well fitted curve in the direction sought with a large enough effect; inconclusive means small, poorly fitted or top-dose-only effect, or another doubt; inactive means no such curve, though single readings can be large; an effect the other way counts as inactive or inconclusive.

SMILES	TRb-SRC2 inh	TexasRed fluor	JMJD2E inh	HTT ATP protect	Coupling enz	HttQ103 aggreg
Cc1nc(SCC(=O)O)c2oc3ccccc3c2n1	-8.5%	2.3%	-7.1%	-23.4%	13.8	9.8%
O=C(CCl)N(c1ccccc1)c1ccccc1	-12.6%	-7.5%	-6.4%	-187.2%	-1.2	10µM*
Cc1ccc(CNC(=O)C(Cc2ccccc2)NS(=O)(=O)c2ccc(Br)s2)cc1 (centres undefined)	2.5%	-1.4%	-5.4%	·	0.5	25.1µM*
O=C(CCN1CCN(c2ccccc2)CC1)N/N=C/c1ccccc1O	4.5%	0.3%	28.2µM*	-130.5%	0.1	12.6µM*
COC(=O)[C@H](Cc1ccccc1)NC(=O)O[C@@H]1C(=O)c2cc(Br)ccc2O[C@H]1c1ccc2c(c1)OCO2	10.2%	-1.9%	-6.3%	-368.3%	2.4	·
CCOc1ccc(NCC(=O)c2ccc(C)cc2)cc1	-0.8%	1.9%	-13.8%	-221.3%	1.9	11.2µM*
O=C(N/N=C/c1cn(-c2ccccc2)nc1-c1cc2ccccc2o1)c1ccncc1	0.3%	-2.1%	-19.1%	10.9%[10 µM]	-3.9	10µM*
COc1ccc(CCNC(=O)Cn2nc(C)c3c(C)n(-c4ccc(C)cc4)nc3c2=O)c(OC)c1	-9.0%	-0.8%	·	·	·	·
CCOc1cc(C2C(C#N)=C(N)SC(N)=C2C#N)ccc1OCCN1CCOCC1	17.9%	4.8%	-25.5%	-17.9%[0.074 µM]	-25.3	?
CCOC(=O)CC(NC(=O)c1cc2cc(Cl)ccc2oc1=O)c1ccc(C)cc1 (centres undefined)	-10.4%	14.1µM*[quencher]	·	·	·	·
c1cncc(CSc2ncnc3nc[nH]c23)c1	·	·	·	-18.6%[10 µM]	·	·
Cc1cc2oc(C(=O)Nc3sc4c(c3C(=O)NCc3ccco3)CCC4)cc(=O)c2cc1C	5.6%	1.5%	·	·	·	·
CNC(=O)c1c(C)[nH]c(=S)c(C#N)c1-c1ccco1	-5.0%	2.1%	31.6µM*	15.5%[10 µM]	-1.7	10.7%[9.22 µM]
Cc1cc2cc(CNS(=O)(=O)N(C)C)ccc2[nH]1	-1.3%	-4.9%	?	-0.1%[10 µM]	-35.8*	11.8%
O=S(=O)(Oc1ccc(Cl)cc1)c1ccccc1	5.3%	0.0%	·	·	-16.1	·
COC(=O)[C@@H](N)Cc1ccc(O)c(O)c1	-0.1%	-2.4%	12.6µM*	-143.7%	·	22.9%
COc1ccccc1CN=Cc1[nH]c2ccc(Br)c(Cl)c2c1O	-16.2%	-1.5%	-21.6%	-16.7%	-44.0*	?
C[C@@H]1CC[C@@]2(OC1)OC1CC3C4CC=C5CC(O)CCC5(C)C4CCC3(C)C1[C@@H]2C (some centres undefined)	0.4%	-1.8%	9.8%	-46.0%	5.3	·
CC(C(=O)O)c1ccc2c(c1)[nH]c1ccc(Cl)cc12 (centres undefined)	-6.5%	-0.3%	-7.1%	0.355µM*	8.3	30.8%
COc1ccccc1C(=O)Nc1ccc(S(=O)(=O)N2CCCCC2)cc1	·	·	·	·	-1.3	·
CCOCCc1nn2c(=O)cc(COC(=O)C3CCCCC3)nc2s1	2.4%	-1.7%	·	·	·	·
Cc1cccc(C)c1NC(=O)COC(=O)Cc1ccsc1	1.5%	0.2%	6.5%	32.7%[10 µM]	-0.4	20µM*
Cc1ccc(C(=O)CC2(O)C(=O)N(Cc3ccccc3Cl)c3ccccc32)o1 (centres undefined)	-12.1%	-0.6%	-13.0%	-32.7%	1.3	3.16µM*
Cc1onc(-c2ccccc2Cl)c1C(=O)Nc1nnc(-c2ccc(Cl)cc2Cl)s1	5.0%	-1.7%	?	24.2%[10 µM]	11.8	35.5µM*
O=C1C(Cl)=C(N2CCC(C(=O)O)CC2)C(=O)c2ccccc21	?	-24.2%	-20.3%	-4.0%[10 µM]	-28.5	10.1%[9.22 µM]
SMILES	TRb-SRC2 inh	TexasRed fluor	JMJD2E inh	HTT ATP protect	Coupling enz	HttQ103 aggreg
CC(NC(=O)Cn1ncc2c3ccccc3n(Cc3ccc(F)cc3)c2c1=O)c1ccccc1 (centres undefined)	1.6%	-0.5%	·	·	·	·
C=CCNC(=S)N/N=C(\C)c1ccccn1	-16.5%	-0.8%	8.91µM*	-60.9%[10 µM]	-2.5	3.55µM*
COc1ccccc1NC(=O)c1ccc(N)cc1	9.6%	2.0%	1.9%	-27.4%	-0.1	-3.9%
COc1ccc(C(=O)Nc2sc3c(c2C(N)=O)CCCC3)cc1OC	5.2%	-0.6%	·	·	0.3	·
CCOC(=O)CCN1C(=O)[C@H]2[C@H]3[C@H](O)[C@H](O)C/C(=N/OCC(C)C)[C@H]3CC[C@@H]2C1=O	1.0%[11.2 µM]	1.0%[11.2 µM]	·	?	-0.3	·
CCN(c1ccccc1)S(=O)(=O)c1ccc(C(=O)Nc2nnc(CSC)o2)cc1	-0.2%	0.1%	?	-109.3%	8.0	?
O=C(Nc1ccc(-c2nc3ccccc3s2)c(O)c1)c1ccc(Br)cc1	-1.7%	4.1%	·	·	·	·
COc1ccccc1Nc1ncc(C(=O)N2CCC(C(N)=O)CC2)c2ccccc12	-10.7%	-1.5%	-0.8%	-17.7%[10 µM]	-34.2*	6.5%
COc1ccc2c(Cl)c(C(=O)N/N=C3\CCCC(=O)C3)sc2c1	-2.5%	-10.4%	17.8µM*	-47.7%	-0.3	-7.0%
CCC(C)c1cc([N+](=O)[O-])cc([N+](=O)[O-])c1OC(=O)OC(C)C (centres undefined)	0.6%	-1.6%	·	·	-7.7	·
COc1ccc(NCc2ccccc2[N+](=O)[O-])cc1OC	-17.8%	-0.2%	?	14.4%[10 µM]	-40.2*	-12.0%
O=C(CSc1n[nH]c(-c2ccccc2)n1)c1ccc(O)c(O)c1	-0.9%	-6.7%	28.2µM*	23.1%[10 µM]	-9.7	-11.5%
Cc1cccc(C)c1OCc1cc(C(=O)N(Cc2nccn2C)C(C)C)no1	·	·	·	·	-2.1	·
CN(C)c1ccc(-c2ccc3ncnc(N(C)Cc4ccco4)c3c2)cc1	·	·	·	-94.0%	-9.5	·
N#CC1=C(N)N(c2ccc(Br)cc2)C2=C(C(=O)CCC2)C1c1cccnc1 (centres undefined)	9.8%	-1.3%	3.5%	6.6%	-43.7*	-6.8%
COc1ccc(C(=O)Oc2cc(N)n(S(=O)(=O)c3ccccc3)n2)cc1	5.3%	-4.4%	0.7%	0.708µM*	1.2	?
CCOC(=O)c1c(C)oc2c1c(C=NCCO)c(O)c1ccccc12	7.2%	0.3%	1.8%	-3.1%	-64.9*	?
CC1=C(C#N)C(=O)NC(=O)/C1=C\c1ccc(-c2cc(C)c(C)cc2[N+](=O)[O-])o1	1.4%	-4.1%	25.1µM*	·	1.3	30.8%
COc1ccc(N=Cc2cc3c(cc2O)OC(N)=C(C#N)C3c2ccccc2)cc1 (centres undefined)	7.3%	-11.2%	?	6.8%[1.9 µM]	-11.1	7.94µM*
